From publication PMC4336329 (PLoS ONE, 2015)
The campaign covered roughly 310,000 compounds. About 14,000 (4.5%) showed an effect of 50% or more. Effects have a minus sign here. The entries come from a sample that favours strong results as a whole.

These compounds were tested against human ether-à-go-go-related gene (hERG) potassium channel (human, UniProt Q12809) (assay: primary screen, population patch clamp on CHO cells stably expressing hERG; higher = less effect of the substance).
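Further: peak tail current of the secondary pulse compared with the same well before compound.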

Chain of human ether-à-go-go-related gene (hERG) potassium channel (Q12809 whole entry, looked up): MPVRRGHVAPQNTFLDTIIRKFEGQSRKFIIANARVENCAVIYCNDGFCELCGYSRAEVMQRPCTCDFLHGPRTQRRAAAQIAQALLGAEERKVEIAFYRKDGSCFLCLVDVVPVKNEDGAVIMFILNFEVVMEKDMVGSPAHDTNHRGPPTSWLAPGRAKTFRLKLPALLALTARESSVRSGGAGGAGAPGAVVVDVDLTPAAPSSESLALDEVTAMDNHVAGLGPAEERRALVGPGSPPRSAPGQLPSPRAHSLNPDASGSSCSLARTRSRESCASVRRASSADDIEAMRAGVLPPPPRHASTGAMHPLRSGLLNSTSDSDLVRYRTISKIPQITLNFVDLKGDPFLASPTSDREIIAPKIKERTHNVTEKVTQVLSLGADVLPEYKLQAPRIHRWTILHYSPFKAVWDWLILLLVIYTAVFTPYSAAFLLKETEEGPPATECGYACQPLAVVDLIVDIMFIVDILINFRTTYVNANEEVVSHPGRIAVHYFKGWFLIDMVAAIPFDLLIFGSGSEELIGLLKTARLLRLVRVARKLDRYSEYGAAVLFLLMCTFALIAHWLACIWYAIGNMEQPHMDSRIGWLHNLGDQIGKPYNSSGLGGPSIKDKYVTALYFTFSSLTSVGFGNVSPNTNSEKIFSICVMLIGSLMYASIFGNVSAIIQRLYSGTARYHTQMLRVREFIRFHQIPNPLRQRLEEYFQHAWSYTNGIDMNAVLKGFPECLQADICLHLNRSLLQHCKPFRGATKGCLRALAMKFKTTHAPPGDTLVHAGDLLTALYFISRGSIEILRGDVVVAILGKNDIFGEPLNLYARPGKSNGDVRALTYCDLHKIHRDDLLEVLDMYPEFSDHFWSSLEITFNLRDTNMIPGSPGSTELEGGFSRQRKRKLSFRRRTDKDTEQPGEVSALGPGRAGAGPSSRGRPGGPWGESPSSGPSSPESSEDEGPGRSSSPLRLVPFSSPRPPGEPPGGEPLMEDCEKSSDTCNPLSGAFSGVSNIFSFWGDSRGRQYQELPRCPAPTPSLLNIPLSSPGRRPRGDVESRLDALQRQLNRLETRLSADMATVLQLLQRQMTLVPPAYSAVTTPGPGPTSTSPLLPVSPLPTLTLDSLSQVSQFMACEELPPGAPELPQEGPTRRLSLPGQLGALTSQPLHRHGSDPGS

| SMILES | hERG current change (%, negative = inhibition) at 10uM [%] |
| --- | --- |
| COc1ccc(-c2cc(C(=O)NCCCn3ccnc3)c3ccccc3n2)c(OC)c1 | -32 |
| C=CCS(=O)(=O)N1CCCC(N(C)CCc2ccc(OC)c(OC)c2)C1 (stereo not drawn) | -16.1 |
| COc1ccc(CCn2c(=N)c(S(=O)(=O)c3ccc(Cl)cc3)cc3c(=O)n4ccccc4nc32)cc1 | 20.5 |
| Cn1cc(CN2CCC(CO)CC2)c(-c2ccc(Oc3ccccc3)cc2)n1 | -67.5 |
| CC1CN(C2CCN(S(=O)(=O)c3ccc4ccccc4c3)CC2)CC(C)O1 (stereo not drawn) | -22.5 |
| CN(CCOc1ccc(F)cc1)Cc1ccccc1.O=C(O)C(=O)O | -23.3 |
| COC(=O)c1cc(C(=O)c2cccc(Cl)c2Cl)cn1C | -43.4 |
| Cc1ccccc1C(=O)NC1CCN(Cc2nnnn2C(C)(C)C)CC1 | 17.7 |
| C=CCNC(=O)CC(=O)N/N=C/c1ccc(F)cc1 | -3.54 |
| CC(=O)c1ccc(OCC(=O)NCc2ccc(F)cc2)cc1 | -11.5 |
| N#Cc1ccc(NCC(=O)N2CCN(S(=O)(=O)c3ccccc3)CC2)cc1 | -70.2 |
| Cc1ccc(Oc2ccc(OCC(=O)NC(C)C(=O)O)cc2)cc1 (stereo not drawn) | -25.1 |
| Cn1nnnc1SCC(=O)Nc1ccc(S(=O)(=O)N2CCOCC2)cc1 | 3.21 |
| CCN(c1ccc(OC)cc1)S(=O)(=O)c1nnc(NC(=O)c2ccccc2Cl)s1 | 15.5 |
| CC1(C)OC(=O)N(c2ccccc2)C12C=Cc1cc(Br)ccc1O2 (stereo not drawn) | -14.4 |
| Cc1cc(C=C2C(=O)N(C)C(=O)N(C)C2=O)c(C)n1-c1ccccc1 | 17.5 |
| COc1cc(OC)cc(-n2nnnc2SCC(=O)N2CCCC2)c1 | -30.2 |
| COc1ccc(CNCCCSc2ncccn2)cc1OC.Cl | 11.9 |
| COc1ccc(C(=O)N2C(=S)NC(=O)/C2=C\c2ccc(C)cc2)cc1 | -2.42 |
| O=C(NCCc1cnccn1)C1CCC(=O)N(Cc2ccc(Cl)cc2)C1 (stereo not drawn) | 2.46 |
| CSCC[C@H](NC(=O)OC(C)(C)C)c1nnc(SCC(=O)Nc2c(C)cccc2C)o1 | -14.5 |
| COc1ccc2oc(C(=O)NCc3ccccc3CN3CCCC3)c(C)c2c1 | -66.1 |

| SMILES | hERG current change (%, negative = inhibition) at 10uM [%] |
| --- | --- |
| O=S1(=O)N=C(N/N=C/c2ccco2)c2ccccc21 | 13.1 |
| O=C(CNC(=O)c1ccc(Cl)cc1)c1ccc(Cl)cc1 | 7.28 |
| Cc1cccc(-c2nnn(Cc3nnc(NC(=O)c4ccccc4)s3)n2)c1 | 4.02 |
| Cc1cccc(N(CC(=O)NCCSCc2ccccc2)S(C)(=O)=O)c1 | 26.5 |
| O=C(Nc1cccnc1)c1cc(-c2ccc(Br)cc2)nc2ccccc12 | -2.53 |
| CCc1cccc(C)c1NC(=O)C1CCN(C(=O)c2ccc([N+](=O)[O-])cc2)CC1 | -48.2 |
| CC(C)c1ccc(N(C(=O)c2ccc3c(c2)OCO3)C2C=CS(=O)(=O)C2)cc1 (stereo not drawn) | -66.2 |
| CCCCCCCCCCOC(=O)Cn1c(COc2ccc(C)cc2)[n+](C)c2ccccc21.[Cl-] | -74.9 |
| Cc1nc2c3ccccc3nc(SCC(=O)c3ccc(Cl)cc3)n2n1 | 2.48 |
| Cc1ccc(Cl)cc1N1CCN(C(=O)CNC(=O)c2ccc(Br)o2)CC1 | -55.9 |
| O=C(Nc1ccc(F)cc1)C1CCN(C(=O)c2ccc(F)cc2)CC1 | -37.4 |
| CCOc1ccc(C(C)=O)cc1CN1C(=O)NC2(CCCCCC2)C1=O | 3.83 |
| CCOc1ccc2nc(NCCNC(=O)C(C)C)c(C)cc2c1 | -61 |
| CN(C)Cc1nc2ccccc2c(=O)n1CC(=O)Nc1cccc(S(=O)(=O)N2CCOCC2)c1 | -14.4 |
| CCN(CC)CCN1C(=O)c2ccccc2NC1c1ccc(F)cc1 (stereo not drawn) | -64.3 |
| c1ccc2c(c1)SCc1nnc(-c3ccncc3)n1-2 | -2.6 |
| Cc1cc(OCCCCCN2CCCC2)ccc1Cl.O=C(O)C(=O)O | -77.2 |
| CCOC(=O)C1CCN(Cc2ccc(OC)cc2OC)CC1 | -45.2 |
| CCOc1ccc(/C(O)=C2/C(=O)C(=O)N(CCN(CC)CC)C2c2ccco2)cc1 (stereo not drawn) | -10 |
| O=c1cc(CN2CCN(S(=O)(=O)c3ccccc3)CC2)nc2ccc(Cl)cn12 | -56 |
| COc1ccc(CN2CCNC(=O)C2CC(=O)NCCCn2nnc3ccccc32)cc1C (stereo not drawn) | -2.87 |
| O=C(CSc1nnc(NC(=O)C2CC2)s1)NCc1ccco1 | -4.21 |

| SMILES | hERG current change (%, negative = inhibition) at 10uM [%] |
| --- | --- |
| O=C(CNC1C(=O)Nc2ccccc21)Sc1ccccc1 (stereo not drawn) | 22.3 |
| COc1ccccc1CCC(=O)Nc1ccc(S(=O)(=O)Nc2cc(C)nc(C)n2)cc1 | 12 |
| COc1cc(C2(O)CCCCC2C)cc(OC)c1OC (stereo not drawn) | 15.9 |
| CSCC[C@H](NC(=O)COc1ccc(Cl)cc1Cl)c1nc2ccccc2[nH]1 | 14.7 |
| Cc1ccc(C)c(C(C)NC(=O)C2CCCO2)c1 (stereo not drawn) | 17.6 |
| Cc1ccc2nc(Cl)c3cc(C(=O)N(CCN(C)C)Cc4ccco4)sc3c2c1 | -39.8 |
| Cc1cccc(OCC(=O)N2CCN(C(=O)c3cccs3)CC2)c1 | -7.23 |
| CN(C)C1(CNC(=O)c2ccc(NS(=O)(=O)c3ccc(Cl)c(Cl)c3)cc2)CCCCC1 | -74.1 |
| Cn1c(=O)c2c(SCC(=O)N3CCOCC3)nc(-c3ccccc3F)nc2n(C)c1=O | -8.27 |
| COc1cc(SC)ccc1C(=O)N1CCCCCC1 | 17.3 |
| CCOc1ccc(N(C(=O)c2cnsn2)C(C(=O)NC2CCCCC2)c2ccncc2)cc1 (stereo not drawn) | -69.4 |
| COc1ccc(OC)c(-n2nnnc2SCC(=O)Nc2nc(C)c(C)s2)c1 | -1.73 |
| CCCCn1c(N)c(N(C)C(=O)c2ccc(-n3cccn3)cc2)c(=O)[nH]c1=O | 0.138 |
| O=C(NCCO)C(=O)NCC1OCCCN1S(=O)(=O)c1cc(F)ccc1F (stereo not drawn) | 13.6 |
| Nc1nonc1-n1nnc(C(=O)N/N=C/c2cccc(Cl)c2)c1CSc1ccc(Cl)cc1 | 23.9 |
| CCN1C(=O)c2cccc3c(NS(=O)(=O)c4ccc(NC(C)=O)cc4)ccc1c23 | -8.89 |
| CC(C)Cc1nc(N2CCN(C(=O)C(C)C)CC2)c(C#N)c2c1CCC2 | -27.2 |
| Cc1ccc2[nH]c(=O)c(C(c3nnnn3CCc3ccccc3)N3CCOCC3)cc2c1 (stereo not drawn) | -10.5 |
| COc1ccc(CN(C)C(=S)Nc2ccc(Cl)cc2)cc1 | -20.7 |
| COc1ccc(C(=O)/C=C/c2cccc(OCc3ccccc3)c2)cc1CSCC(=O)O | 7.09 |
| CCC1CCCN1Cn1cnc2c([nH]c3ccc(C)cc32)c1=O (stereo not drawn) | -67.1 |
| CCCN(CCC)CCCOC(=O)c1ccc(Cl)cc1Cl.Cl | -70.1 |

| SMILES | hERG current change (%, negative = inhibition) at 10uM [%] |
| --- | --- |
| CCOc1ccc(Nc2nc(N)nc(CN3CCN(c4ccccc4F)CC3)n2)cc1 | -80.8 |
| CN(Cc1cccnc1)Cc1cn[nH]c1-c1ccc(-c2ccccc2)cc1 | -56.7 |
| O=C1/C(=C/c2ccccc2Cl)SC(=S)N1CCCC(=O)N(CCO)c1ccccc1 | -12.8 |
| COc1ccc(OC)c(NC(=O)C2C3CC4OC(=O)C2C4C3)c1 (stereo not drawn) | 11.2 |
| CCCCN(CC)Cc1ccc(CNC(=S)Nc2ccccc2F)o1 | -16.3 |
| COCCNC(=O)c1cccc(OC2CCN(Cc3ccc(F)c(OC)c3)CC2)c1 | -16.2 |
| CCOC(=O)N1CCC(NC(=O)c2cc(C(=O)NC3CCCC3)ccc2CO)CC1 | 12.9 |
| CNC(=O)c1[nH]cnc1C(=O)N[C@@H](CC(C)C)C(=O)OCc1ccccc1 | -58.2 |
| CN(C)CCNC(=O)C(=O)Nc1ccc2c(c1)N(S(=O)(=O)c1cccs1)CCC2 | -2.98 |
| CC(C)[C@H]1C(=O)Nc2ccccc2N1C(=O)N[C@@H](Cc1ccccc1)C(=O)N[C@@H](Cc1ccccc1)C(=O)O | 5.66 |
| NC(=O)c1ccc(-c2nnn(CC(=O)Nc3cccc(S(=O)(=O)N4CCCC4)c3)n2)cc1 | 4.54 |
| c1ccc2c(N3CCOCC3)nc(-c3ccncc3)nc2c1 | -31.3 |
| NS(=O)(=O)c1cccc(NC(=O)CSc2nnc(C3CC3)n2C2CC2)c1 | 8.95 |
| Cc1ccc(NC(=O)[C@H](NC(=O)[C@@H]2Cc3ccccc3CN2)c2ccccc2)cc1C | -37.9 |
| COc1cccc(-c2nc(-c3ccccn3)no2)c1OC | 0.968 |
| CC(C)(O)C#Cc1ccc(C(=O)N2CCN(c3ccc(F)cc3)CC2)cc1 | -11.4 |
| O=C(NCCc1ccc(F)cc1)Nc1ccc([N+](=O)[O-])cc1 | -12 |
| Cc1cc(N2CCOCC2)nc2ccc(NC(=O)CCC(=O)N3CCN(c4ccc(F)cc4)CC3)cc12 | 21 |
| COc1ccc(-c2cn(Cc3ccc([N+](=O)[O-])cc3)nn2)cc1 | -9.43 |
| C/C(O)=C(\C#N)P(=O)(c1ccccc1)c1ccccc1 | 11.6 |
| COc1cc(CNC(C)(C)CO)cc(Br)c1OCc1ccccc1.Cl | -17.2 |
